Test results published in PubChem BioAssay (Tox21).
Records with an inconclusive call do not appear. A call without a number means that no potency is given here. Active and inactive are the calls of the source. Calls come from the whole dose curve; as a rule, active = well fitted cell-killing curve with a large enough effect in the repeat runs; inconclusive = weak or mixed curves; inactive = flat fitted curve, though single readings scatter.

Test: qHTS assay to identify small molecule antagonists of the estrogen related receptor (ERR) signaling pathway from Tox21 library - cell viability counter screen (AID 1224834); note: nearly all actives have a fitted effect of over 30% in size
Conditions: ERR reporter cells viability, CellTiter-Fluor, 17.5 h; series mostly up to 92.4 µM
In short: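 Seeded ERR cells were rested 6 h at 37 C/5% CO2 before compounds, positive and negative controls or DMSO were added. Incubation continued for 17.5 h, and viability was then quantified by CellTiter-Fluor fluorescence.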
Potency is the fitted concentration of half-maximal effect.

| SMILES | Potency |
| --- | --- |
| C=C/C(C)=C/C/C=C(\C)CCC=C(C)C | inactive |
| Cc1cscn1 | inactive |
| c1ccc(C[n+]2cccc3ccccc32)cc1 | inactive |
| C[C@@H](O)[C@H]1C(=O)N2C(C(=O)O)=C([C@H]3CCCO3)S[C@H]12 | inactive |
| c1csc(SSc2cccs2)c1 | 54.5 µM (active) |
| O=C=Nc1ccc(Cl)c(Cl)c1 | inactive |
| CC(CN(C)C)C(C)(O)Cc1ccc(Cl)cc1 (stereo not given) | inactive |
| Brc1cc2ccccc2c2ccccc12 | inactive |
| Nc1ncnc2c1ncn2[C@H]1CC[C@@H](CO)O1 | inactive |
| Cc1cccc(O)c1N | 27.6 µM (active) |
| CCC=CC#N | inactive |
| CS(=O)(=O)c1ccc(-c2cn3ccccc3n2)cc1 | inactive |
| CC1CC(C)C(=O)C1=O (stereo not given) | inactive |
| CCCCCCCCCI | inactive |
| N#CCc1ccc(Cl)cc1Cl | inactive |
| COc1ccc(OC(=O)N(CC(=O)O)Cc2ccc(OCCc3nc(-c4ccccc4)oc3C)cc2)cc1 | inactive |
| CN1C(C(=O)Nc2ccccn2)=C(O)c2sccc2S1(=O)=O | inactive |
| CC1(C)S[C@@H]2[C@H](NC(=O)C(c3ccccc3)S(=O)(=O)O)C(=O)N2[C@H]1C(=O)O (stereo not given in full) | inactive |
| CCCCCC[C@@H](O)C/C=C\CCCCCCCC(=O)OCC(O)CO (stereo not given in full) | inactive |
| Nc1ccc(N=Nc2ccccc2)c(N)c1 | 26.7 µM (active) |
| CCCCN1CCCC1C(=O)Nc1c(C)cc(C)cc1C (stereo not given) | inactive |
| NC(=O)c1ccncc1 | inactive |
| COC(=O)c1nc(Cl)c(Cl)nc1N | 11.9 µM (active) |
| O=c1[nH]ncc2ccccc12 | inactive |
| O=C(OCC(O)CO)c1ccccc1Nc1ccnc2cc(Cl)ccc12 (stereo not given) | 29.8 µM (active) |
